This passage reports max response, Potency and outcome results from PubChem BioAssay (NCATS).

Values joined by “and” are separate entries in the source; they are usually repeats but may differ in a detail not shown here. Equal entries are not always repeated. Records with an inconclusive call do not appear. Active and inactive are the calls of the source. Calls follow the shape of the dose curve; as a rule, active = well fitted inhibition curve with a large enough effect; inconclusive = small, poorly fitted or top-dose-only effect; inactive = flat fitted curve, though single readings scatter.
% is scaled to controls: 0 for no effect and ±100 for the full control effect; potency is read from the fitted curve at half-maximal effect.

The assay relates to KB-3-1. The assay can be described thus: Cytotoxic Profiling of Annotated Libraries Using Quantitative High-Throughput Screening (AID 1296008). Also: nearly all actives have a fitted effect of over 60% in size. The conditions noted are these: Five cell lines viability, CellTiter-Glo ATP luminescence, 48-72 h; max response: stronger effect = lower value. From the text: Cell-based phenotypic screening is a commonly used approach to discover biological pathways, novel drug targets, chemical probes and high-quality hit-to-lead molecules. Many hits identified from high-throughput screening campaign are ruled out through a series of follow-up potency, selectivity/specificity, and cytotoxicity assays. Prioritization of molecules with little or no cytotoxicity for a more in-depth downstream evaluation influence the future direction of projects, so cytotoxicity profiling of the screening libraries at early stage is essential for increasing the likelihood of candidate success. […] For the annotated library, we also examined the primary targets and mechanistic pathways regularly associated with cell death. To our knowledge, this is the first study to use high-throughput screening to profile large libraries for cytotoxicity assessment in both normal and cancer cell lines. In summary, the results generated here constitutes a valuable resource for the scientific community and provides insight on identifying cytotoxic compounds with particular mechanisms of action, and prioritizing compounds with suitable cytotoxicity profile for further evaluation.
A pintool (Kalypsys) was used to transfer 23 nL of compound solution to the 1536-well assay plates. After 48 or 72 hr incubation at 37 degree Celsius, 5% CO2 and 95% humidity, 2.5 uL of CellTiter-Glo (Promega) was dispensed into each well using a dispenser (Aspect Automation, St. Paul, MN) with solenoid valves (Lee Valves, Westbrook CT). Plates were left at room temperature for 10 min before imaging the ATP-coupled luminescence using a ViewLux microplate imager (PerkinElmer, Waltham, MA).
For orientation: Cellular ATP, detected with luciferase, serves as a proxy for viable cell number.
In the case of `CCN(Cc1ccncc1)C(=O)C(CO)c1ccccc1` (stereo not given), the max response is 6.96% (inactive).
Turning to `COCCOC(=O)C1=C(C)NC(C)=C(C(=O)OC(C)C)C1c1cccc([N+](=O)[O-])c1` (stereo not given), the max response is 2.4% (inactive).
On the same count and under the same terms, the same measure for `c1cnc(N2CCN(Cc3ccc4c(c3)OCO4)CC2)nc1`: -6.36% (inactive).
The same measure, in the same setting: in the case of `CC(=O)Oc1cc(C(C)C)c(OCCN(C)C)cc1C` it was 3.97% (inactive).
Regarding `Cc1ccc(S(=O)(=O)NC(=O)NN2CCCCCC2)cc1`, the max response is 3.88% (inactive).
As to `Nc1nc(N)c2nc(-c3ccccc3)c(N)nc2n1`, the max response was -2.1% (inactive).
The same measure, in the same setting: the same measure for `O=C(O)CCCCCCCC(=O)O`: -3.68% (inactive); for `CC(C)(Oc1ccc(CCNC(=O)c2ccc(Cl)cc2)cc1)C(=O)O`: 2.41% (inactive).
As to `CN(C)C(=O)Oc1cccc([N+](C)(C)C)c1`, the max response is 3.68% (inactive).
For the molecule `Cc1scc2c1N(C(=O)CN1CCN(C)CC1)c1ccccc1NC2=O`, the max response is 6.97% (inactive).
In the case of `NC(=O)c1cn(Cc2c(F)cccc2F)nn1`, the max response was -1.38% (inactive).
Still for that read-out and setting: in the case of `c1ccc2c(c1)CCCC2C1=NCCN1` (stereo not given) it was 10.6% (inactive); in that of `CCCCNc1ccc(C(=O)OCCN(C)C)cc1`, 0.24% (inactive); in that of `O=C1CC2(CCCC2)CC(=O)N1CCCCN1CCN(c2ncccn2)CC1`, -1.42% (inactive).
Consider `CN1C[C@H](C(=O)N[C@]2(C)O[C@@]3(O)[C@@H]4CCCN4C(=O)[C@H](Cc4ccccc4)N3C2=O)C[C@@H]2c3cccc4[nH]cc(c34)C[C@H]21`, for which the max response is 0.239% (inactive).
Regarding `NC(=O)c1ncn([C@@H]2O[C@H](CO)[C@@H](O)[C@H]2O)c1O`, the max response was 8.08% (inactive).
Take `CCN(CC)CCNC(=O)c1ccc(NC(C)=O)cc1`: the max response was 1.57% (inactive).
As to `Cc1nc2c([nH]1)c(=O)n(C)c(=O)n2Cc1ccco1`, the max response is 16.5% (inactive).
Still for that read-out and setting: the same measure for `CCN1CCC[C@H]1CNC(=O)c1c(O)c(Cl)cc(Cl)c1OC`: -13.7% (inactive); for `CC(C)(C)c1ccc(C(=O)CCCN2CCC(OC(c3ccccc3)c3ccccc3)CC2)cc1`: -0.417% (inactive).
As to `CC(=O)[C@]1(O)Cc2c(O)c3c(c(O)c2[C@@H](O[C@H]2C[C@H](N)[C@H](O)[C@H](C)O2)C1)C(=O)c1ccccc1C3=O`, the Potency is 4.61 µM (active).
As for `OC(CCN1CCCCC1)(c1ccccc1)C1CCCCC1` (stereo not given), the max response was -15.6% (inactive).
As for `CCO/C([O-])=N/c1c[n+](N2CCOCC2)no1`, the max response is -5.15% (inactive).
Consider `CCn1ccnc1CC1COc2ccccc2O1` (stereo not given), for which the max response was 19.9% (inactive).
As to `CCCN1C[C@H](CSC)C[C@@H]2c3cccc4[nH]cc(c34)C[C@H]21`, the max response was 9.69% (inactive) and the molecule was called inactive.
For the molecule `OCCN1CCN(CCCN2c3ccccc3C=Cc3ccccc32)CC1`, the max response is -12.9% (inactive).
As to `CCCCCCCC/C=C\CCCCCCCC(=O)NCc1ccc(O)c(OC)c1`, the max response was -3.68% (inactive).
On the same count and under the same terms, in the case of `CN=C(NC#N)NCCSCc1nc[nH]c1C` it was -9.62% (inactive).
Still for that read-out and setting: the same measure for `CCCCOCCOCCOCc1cc2c(cc1CCC)OCO2`: -1.58% (inactive) and -16.8% (inactive).
The same measure, in the same setting: the same measure for `CC1=C(C)C(=O)C(CCCCC#CCCCC#CCO)=C(C)C1=O`: -7.44% (inactive); for `CN1C(=O)CC[C@H]1c1cccnc1`: 0.0726% (inactive); for `Cc1ccc(/C(=C\CN2CCCC2)c2ccccn2)cc1`: 18.1% (inactive).
Consider `CCCNC(C)C(=O)Nc1ccccc1C` (stereo not given), for which the max response is 7.86% (inactive).
Same read-out and setting: in the case of `COC(=O)C1=C(C)NC(C)=C(C(=O)OCCN(C)Cc2ccccc2)C1c1cccc([N+](=O)[O-])c1` (stereo not given) it was -10.4% (inactive); in that of `C[C@]12CCC(=O)C=C1CC[C@@H]1[C@@H]2CC[C@@]2(C)[C@H]1CC[C@]2(O)C(=O)CO`, -11.6% (inactive); in that of `C=CCc1ccccc1OCC(O)CNC(C)C` (stereo not given), 2.54% (inactive).
On the same count and under the same terms, the same measure for `O=c1[nH]c(=O)n([C@H]2C[C@H](O)[C@@H](CO)O2)cc1Br`: 2.61% (inactive); for `CCOC(=O)C1=C(C)NC(C)=C(C(=O)OC)C1c1cccc(Cl)c1Cl` (stereo not given): -8.74% (inactive); for `CN1CCN(C2=Nc3ccccc3Oc3ccc(Cl)cc32)CC1`: 6.07% (inactive).
